This is a sample that favours compounds with a hit; in the whole collection about 3.8% have one here.
Mtb FBA inh: inhibits M. tuberculosis FBA enzyme. 360,000 tested, 2.3% active. P9WQA3. inhibition, % at 1 µM. purified M. tuberculosis FBA, fluorescence read-out; in the data active = inhibition above about 27%
Target sequence (P9WQA3 whole entry, looked up): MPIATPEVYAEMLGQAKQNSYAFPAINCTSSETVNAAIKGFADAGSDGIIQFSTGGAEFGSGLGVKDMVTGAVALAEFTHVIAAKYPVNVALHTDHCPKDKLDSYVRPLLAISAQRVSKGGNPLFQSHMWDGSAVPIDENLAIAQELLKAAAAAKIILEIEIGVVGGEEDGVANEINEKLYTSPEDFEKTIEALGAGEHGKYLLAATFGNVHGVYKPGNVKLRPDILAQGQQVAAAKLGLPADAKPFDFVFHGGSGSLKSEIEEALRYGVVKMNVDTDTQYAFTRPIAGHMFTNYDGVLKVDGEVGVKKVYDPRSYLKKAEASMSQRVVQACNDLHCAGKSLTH
Yp Topo-I inh: blocks Yersinia pestis topoisomerase I activity | Y. pestis Topo-I cleavage product accumulation, plate reader | activity, % at 10 µM | 360,000 tested, 0.064% active; in the data active = activity above about 50%, passing the limit was not always enough
PrP 5UTR inh: inhibition of PrP 5' UTR reporter expression. 340,000 tested, 0.35% active. AID 488862. cell-based PrP 5' UTR mRNA reporter, plate reader. inhibition, % (no concentration beside the values); in the data active = inhibition above about 52%
PrPC TRFRET: reduces human prion protein on the cell surface. P04156. cell surface PrPC, TR-FRET read-out. inhibition, % at 13.8 µM. 370,000 tested, 0.43% active. AID 720596; in the data active = inhibition above about 24%
GDH-TPI counter: counter-screen for M. tuberculosis FBA inhibitors: GDH-TPI coupled enzymes. AID 588335. 360,000 tested, 1.2% active. GDH-TPI coupled enzyme counterscreen, NADH absorbance. inhibition, % at 4.8 µM; in the data active = inhibition above about 30%
Mtb hypoxia inh: inhibitors of hypoxia-regulated fluorescent reporter in Mycobacterium tuberculosis. M. tuberculosis hypoxia-regulated fluorescent reporter, fluorescence. fluorescence inhibition, % (no concentration beside the values). 300,000 tested, 0.1% active; in the data active = fluorescence inhibition mostly above about 23%, no sharp cut-off; inactive = mostly below about 17%
A number is an active result; i = inactive; nt = no result shown; + = active, no number.

SMILES	Mtb FBA inh	Yp Topo-I inh	PrP 5UTR inh	PrPC TRFRET	GDH-TPI counter	Mtb hypoxia inh
C#Cc1ccc(C2C=C(C(=O)NCc3nc4ccccc4[nH]3)OC(OCc3ccc(CO)cc3)C2)cc1 (stereo not drawn)	nt	nt	nt	nt	nt	i
N#Cc1nc(-c2cccs2)oc1NCC1CCCO1 (stereo not drawn)	+	i	i	i	i	i
CCOC(=O)CN1N=C(/C=C/c2ccc(OCC)cc2)CCC1=O	i	i	i	i	34	i
O=C(/C=C/c1ccccc1)Nc1nnc(-c2ccco2)o1	i	i	i	i	45	i
O=C(COc1ccc2oc(-c3ccco3)cc(=O)c2c1)N1CCCCC1	157.1	i	i	i	50.6	i
N#CC(=Cc1ccc(O)c(O)c1)C(=O)N1CCc2ccccc21	nt	nt	nt	nt	nt	i
CCn1c(SCC(=O)Nc2ccc(C)cc2)nc2nc3c(cc2c1=O)COC(C)(C)C3	i	i	i	i	30.6	i
Cc1ccc(Cc2nc(-c3ccccn3)no2)cc1	i	i	i	i	i	nt
Cn1ncc(Cl)c1C(=O)NN=Cc1cc2c(cc1[N+](=O)[O-])OCO2	nt	nt	nt	nt	nt	i
COc1ccc(S(=O)(=O)/C(C#N)=C/Nc2ccc(NC(C)=O)cc2)cc1	i	i	i	i	31.4	i
N#Cc1nc(-c2ccco2)oc1N1CCN(c2ccccc2)CC1	i	i	i	i	i	i
COc1ccc(CN2CCN(c3cc(C)nc4c5c(C)cc(C)nc5nn34)CC2)cc1F	125.1	i	i	i	i	i
Cn1c(C(=O)N2CCOCC2)cc2c(=O)n3ccccc3nc21	+	i	i	i	i	i
Oc1ccc(C=NNC(=S)NCc2ccco2)cc1	nt	nt	nt	nt	nt	i
Cc1cc(/C=C2\SC(=O)NC2=O)c(C)n1-c1ccc(N2CCOCC2)cc1	i	i	i	i	i	i
O=C(NN=Cc1ccc2c(c1)OCO2)c1cccnc1	nt	nt	nt	nt	nt	i
COc1cc(C(=O)NCCNc2nc3c(C)cccc3cc2C#N)cc(OC)c1OC	i	i	nt	i	i	nt
CCOC(=O)CSC1=C(C#N)C(c2ccc(C)o2)CC(=O)N1 (stereo not drawn)	i	i	54.6	i	i	i
Nc1c(-c2ccc(Cl)cc2)cnn1-c1cc(C(F)(F)F)cc(C(F)(F)F)c1	+	i	i	i	i	i
Cc1cc(=O)oc2cc(OCC(=O)OC(C)C(=O)NC3CCCC3)ccc12 (stereo not drawn)	i	i	i	i	i	i
COc1nc2ccccc2nc1N1CC1	28.8	nt	nt	i	nt	nt
CON=C(CS(=O)(=O)Cc1ccccc1Cl)c1ccc(Cl)cc1Cl	nt	nt	nt	nt	nt	i
COc1ccc(C(=O)Nc2ncccc2C)cc1S(=O)(=O)N1CCCc2ccccc21	i	i	i	i	i	i
N#Cc1c(C(F)(F)F)cc(C2CC2)[nH]c1=O	+	i	i	i	i	i
Cc1cccc(Cn2c(C(=O)OC(C)C)cc3c2ccn3C)c1	i	53.7	i	i	i	i
SMILES	Mtb FBA inh	Yp Topo-I inh	PrP 5UTR inh	PrPC TRFRET	GDH-TPI counter	Mtb hypoxia inh
CC1CN(C(C)CO)C(=O)c2cccc(NC(=O)CCCCCC(=O)Nc3ccccc3N)c2OC1CN(C)C (stereo not drawn)	nt	nt	nt	nt	nt	i
COc1cc(-c2c(C#N)c(N)nc3c2CCCC3)ccc1O	i	i	i	i	i	nt
O=C1N/C(=N\N=C\c2ccco2)SC1Cc1ccccc1[N+](=O)[O-] (stereo not drawn)	i	i	i	i	37.6	nt
Cc1c(CC(=O)O)c(=O)oc2c(C)c(OCc3ccccc3Br)ccc12	i	i	nt	i	i	i
CCOC1OC(C(=O)N2CCN(C)CC2)=CC(C2CC2)C1CCCO (stereo not drawn)	nt	nt	nt	nt	nt	i
O=C(CN(CCc1ccccc1)S(=O)(=O)c1ccc(Br)cc1)NN=Cc1ccc2c(c1)OCO2	nt	nt	nt	nt	nt	i
CC(=NNC(=O)CCCC(=O)O)c1c(-c2ccccc2)c2cc(Cl)ccc2[nH]c1=O	nt	nt	nt	nt	nt	i
O=C1NC2C(=CC(O)C(O)C2O)c2cc3c(cc21)OCO3 (stereo not drawn)	i	i	i	91	i	nt
CC(C)(C)NC(=S)NN=Cc1cccnc1	nt	nt	nt	nt	nt	i
COc1cccc(C=NNC(=S)Nc2cccc(C(=O)O)c2)c1O	nt	nt	nt	nt	nt	i
CCC(=NNC(=S)NC(C)C)c1ccc(OC(F)F)cc1	nt	nt	nt	nt	nt	i
CC1(C)CC(=O)C(C=Nc2ccc(N)cc2)=C(O)C1	i	i	i	i	i	i
O=S(=O)(Nc1nc2ccccc2nc1NCc1ccco1)c1cccs1	i	i	i	i	32.0	nt
CCOC(=O)C1CCN(Cc2cccc(Oc3ccccc3)c2)CC1	i	65.8	i	i	i	i
COc1ccc(CCNC(=O)Nc2ccc3c(c2)OCO3)cc1OC	i	i	i	i	i	i
COC(=O)c1ccc(S(=O)(=O)c2ccccc2)c(N)c1	121	i	i	i	i	i
N#CC1=C(N)SC(N)=C(C#N)C1c1cccc(O)c1	i	i	i	27.2	i	i
CCn1c(C=Nc2nc3ccccc3n2C)nc2ccccc21	nt	nt	nt	nt	nt	i
O=C(CSc1nnc(NC(=O)c2ccco2)s1)NC1CCCC1	i	i	i	i	40.2	i
Cc1cc(=O)[nH]c2c(C)c(N)ccc12	+	i	i	i	i	i
CCN(CC)CCn1c(-c2ccc(C)cc2)nc(=S)c2c1CC(C)(C)OC2	i	i	i	i	32.0	i
Cc1nc(N(C)C)c2sc(=S)n(-c3ccccc3)c2n1	i	i	i	i	i	i
Cc1noc(C)c1NC(=O)Nc1ccc2c(c1)C(=O)N(C(C)CO)CC(C)C(CN(C)S(C)(=O)=O)O2 (stereo not drawn)	nt	nt	nt	nt	nt	i
O=C(O)c1cc2ccc3cccc4ccc(c1)c2c34	168	i	i	i	i	i
Cc1nc2nc(-c3cccs3)[nH]c2cc1Br	i	i	i	i	53.1	i
SMILES	Mtb FBA inh	Yp Topo-I inh	PrP 5UTR inh	PrPC TRFRET	GDH-TPI counter	Mtb hypoxia inh
Cc1ccc2[nH]c3ccccc3c(=O)c2c1	136	i	nt	i	i	i
O=C(CN1CCN(c2cccc(Cl)c2)CC1)c1ccc(O)cc1O	i	i	i	i	30.8	i
CCCN(CCC)C1=CC(=[N+]2CCCC2)CC(C)(C)C1	i	i	i	i	45.9	i
Cc1cc(=O)oc2c(CN3CCCC3)c(O)c(Cl)cc12	+	i	i	i	i	i
COc1ccc2oc(-c3ccco3)cc(=O)c2c1	116.4	i	i	i	53.8	i
CSc1ccc(C=NNC(=O)C[n+]2ccccc2)cc1	nt	nt	nt	nt	nt	i
CCOC(=O)C1C2COc3ccccc3C2N2C(=O)C(CO)NC(=O)[C@@]12C (stereo partly drawn)	nt	nt	nt	nt	nt	i
O=C(NN=Cc1cccc(Cl)c1Cl)Nc1ccccc1	nt	nt	nt	nt	nt	i
O=S(=O)(NCCNS(=O)(=O)c1c(F)cccc1F)c1ccc2c(c1)OCCO2	i	i	i	i	i	i
Cc1cc(C)nc(NN2C(=O)/C(=C/c3ccccc3)SC2=S)n1	i	i	i	i	34	i
CCn1c(=N)c(S(=O)(=O)c2ccc(C)cc2)cc2c(=O)n3ccccc3nc21	nt	nt	nt	i	nt	i
CCN(CC)CCn1cnc2c([nH]c3cccc(OC)c32)c1=O	103	i	i	i	i	i
Cc1ccc(-n2nc(-c3ccc(N)cc3)cc2N)cc1	i	i	i	i	i	i
NNc1nc2sc3c(c2c(=O)n1C1CCCCC1)CCN(Cc1ccccc1)C3	i	i	i	i	i	i

Bioassay records from PubChem BioAssay.
